Holding throughout (assay): Primary qHTS to identify gynecologic anti-cancer compounds using libraries of approved drugs and bioactive compounds (AID 1345084); also: nearly all actives have a fitted effect of over 55% in size
In one experiment the test system is CAOV3. The following applies: Gynecologic cancer cell panel viability, ATPlite luminescence, 48 h; series mostly up to 57.5 µM. In a few lines:
(§1)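 Cell viability after 48 h drug treatment, ATPlite luminescence readout; five doses.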
For orientation: ATP-based viability assays read luminescence as a measure of living cells.

In a further experiment the test system is CASKI. The following applies: Gynecologic cancer cell panel viability, ATPlite luminescence, 48 h; series mostly up to 57.5 µM. The method, boiled down:
as §1

Another experiment has as its system Es-2. To be noted: Gynecologic cancer cell panel viability, ATPlite luminescence, 48 h; series mostly up to 57.5 µM. In a few lines: as §1
The next experiment has as its system HeLa. To be noted: Gynecologic cancer cell panel viability, ATPlite luminescence, 48 h; series mostly up to 57.5 µM. In a few lines:
as §1

The test system of the next experiment is Hek293T. The following applies: Gynecologic cancer cell panel viability, ATPlite luminescence, 48 h, control line for the selectivity index; series mostly up to 57.5 µM. In a few lines: as §1
For another experiment, the system named is JEG-3. The following applies: Gynecologic cancer cell panel viability, ATPlite luminescence, 48 h; series mostly up to 57.5 µM. The method, boiled down:
as §1

A further experiment relates to PA-1. The following applies: Gynecologic cancer cell panel viability, ATPlite luminescence, 48 h; series mostly up to 57.5 µM. In a few lines: as §1
Another experiment concerns SKOV3. The following applies: Gynecologic cancer cell panel viability, ATPlite luminescence, 48 h; series mostly up to 57.5 µM. In a few lines:
as §1

In a further experiment the test system is Tov-21-G. To be noted: Gynecologic cancer cell panel viability, ATPlite luminescence, 48 h; series mostly up to 57.5 µM. In a few lines:
as §1

A further experiment concerns OV90. To be noted: Gynecologic cancer cell panel viability, ATPlite luminescence, 48 h; series mostly up to 57.5 µM. In a few lines:
as §1

For 18 compounds, Potency results are on record in PubChem BioAssay (NCATS).

Structures are written as SMILES. Records with an inconclusive call do not appear. Activity calls are given as the source filed them. Calls follow the shape of the dose curve; as a rule, active = well fitted cell-killing curve with a large enough effect; inconclusive = small, poorly fitted or top-dose-only effect, or effect the other way; inactive = flat fitted curve, though single readings scatter.
Potency is read from the fitted curve at half-maximal effect.

Turning to `O=C(O)c1nn(Cc2ccc(Cl)cc2Cl)c2ccccc12`, the Potency entry in the experiment with CAOV3, in the experiment on CASKI, in the experiment on Es-2, in the experiment on HeLa, in the experiment on Hek293T and in the experiment on JEG-3 was “inactive” each time. In addition, the Potency result in the experiment on PA-1, in the experiment with SKOV3 and in the experiment with Tov-21-G was “inactive” in each case.
Regarding `c1ccc2nc(N3CCNCC3)ccc2c1`, the Potency result in the experiment with CAOV3, in the experiment on CASKI, in the experiment on Es-2, in the experiment on HeLa, with Hek293T and in the experiment with JEG-3 was “inactive” each time. Besides, the Potency result with PA-1, in the experiment on SKOV3 and in the experiment with Tov-21-G was “inactive” throughout.
Turning to `CCCC[N+]1(C)[C@@H]2CC(OC(=O)[C@H](CO)c3ccccc3)C[C@H]1[C@@H]1O[C@@H]12` (stereo partly specified), the Potency entry with CAOV3, in the experiment on CASKI, in the experiment with Es-2, with HeLa, with Hek293T and in the experiment on JEG-3 was “inactive” in each case. Besides, the Potency entry in the experiment with OV90, with PA-1, with SKOV3 and in the experiment on Tov-21-G was “inactive” throughout.
For `Cc1c(Cl)c(=O)oc2cc(OP(=O)(OCCCl)OCCCl)ccc12`, the Potency result in the experiment on CAOV3, in the experiment with CASKI, in the experiment on Es-2, in the experiment on HeLa, in the experiment on Hek293T and in the experiment on JEG-3 was “inactive” each time. Further, the Potency entry in the experiment on PA-1, in the experiment on SKOV3 and with Tov-21-G was “inactive” throughout.
In the case of `CCOC(=O)C(c1c(O)c2ccccc2oc1=O)c1c(O)c2ccccc2oc1=O`, the Potency result with CAOV3, in the experiment on CASKI, in the experiment on Es-2, in the experiment with HeLa, with Hek293T and in the experiment with JEG-3 was “inactive” throughout. For the same compound, the Potency entry in the experiment with OV90, in the experiment with PA-1, with SKOV3 and in the experiment on Tov-21-G was “inactive” each time.
Take `CC(Cc1ccccc1)NCc1ccccc1Cl` (stereo unspecified): the Potency entry in the experiment with CAOV3, with CASKI, in the experiment with Es-2, with HeLa, in the experiment with Hek293T and in the experiment with JEG-3 was “inactive” throughout. Moreover, the Potency result in the experiment on OV90, in the experiment with PA-1, in the experiment with SKOV3 and in the experiment on Tov-21-G was “inactive” in each case.
`COP(=S)(OC)Oc1ccc(S(N)(=O)=O)cc1`: the Potency entry with CAOV3, with CASKI, in the experiment on Es-2, in the experiment with HeLa, in the experiment with Hek293T and in the experiment on JEG-3 was “inactive” throughout. Also, the Potency result in the experiment on OV90, in the experiment on PA-1, in the experiment with SKOV3 and with Tov-21-G was “inactive” throughout.
`CN1C2CCC(C)(C)C1CC(OC(=O)C(O)(c1cccs1)c1cccs1)C2` (stereo unspecified): the Potency entry with CAOV3, with CASKI, in the experiment with Es-2, in the experiment on HeLa, with Hek293T and in the experiment on JEG-3 was “inactive” each time. Besides, the Potency entry in the experiment on PA-1, in the experiment on SKOV3 and in the experiment on Tov-21-G was “inactive” each time.
Turning to `COc1cc(C[C@@H](C)N)c(OC)cc1C`, the Potency entry in the experiment with CAOV3, in the experiment with CASKI, with Es-2, in the experiment with HeLa, in the experiment on Hek293T and with JEG-3 was “inactive” in each case. Besides, the Potency entry in the experiment with PA-1, in the experiment on SKOV3 and in the experiment with Tov-21-G was “inactive” throughout.
For `CCCOC(=O)Cc1ccc(OCC(=O)N(CC)CC)c(OC)c1`, the Potency entry in the experiment on CAOV3, in the experiment with CASKI, in the experiment with Es-2, with HeLa, in the experiment with Hek293T and with JEG-3 was “inactive” in each case. The Potency result in the experiment on OV90, with PA-1 and with Tov-21-G was “inactive” throughout.
In the case of `CCN(CC)Cc1nccn1-c1ccc([N+](=O)[O-])cc1C(=O)c1ccccc1Cl`, the Potency result in the experiment with CAOV3, with CASKI, with Es-2, in the experiment on HeLa, in the experiment with Hek293T and in the experiment with JEG-3 was “inactive” throughout. Also, the Potency entry in the experiment with SKOV3 and in the experiment on Tov-21-G was “inactive” in each case.
For the compound `Cc1cccc(Cc2cnc[nH]2)c1C`, the Potency entry with CAOV3, in the experiment on CASKI, in the experiment with Es-2, in the experiment with HeLa, in the experiment on Hek293T and in the experiment with JEG-3 was “inactive” throughout. The Potency entry with OV90, in the experiment with PA-1, with SKOV3 and with Tov-21-G was “inactive” each time.
Turning to `CC(C(O)c1ccccc1)N(C)C/C=C/c1ccccc1` (stereo unspecified), the Potency result in the experiment with CAOV3, in the experiment on CASKI, with Es-2, in the experiment on HeLa, in the experiment with Hek293T and with JEG-3 was “inactive” throughout. In addition, the Potency result in the experiment on PA-1, in the experiment on SKOV3 and with Tov-21-G was “inactive” each time.
On to `COc1cc(CC(C)N)cc2c1OCO2` (stereo unspecified), for which the Potency entry in the experiment on CAOV3, in the experiment on CASKI, in the experiment on Es-2, in the experiment on HeLa, in the experiment on Hek293T and in the experiment on JEG-3 was “inactive” throughout. Besides, the Potency entry in the experiment on OV90, with PA-1 and with Tov-21-G was “inactive” each time.
For the compound `CCN(Cc1ccc(Cl)nc1)/C(=C/[N+](=O)[O-])NC`, the Potency entry in the experiment with CAOV3, in the experiment on CASKI, with Es-2, with HeLa, with Hek293T and with JEG-3 was “inactive” in each case. The Potency result with OV90, with PA-1 and in the experiment on Tov-21-G was “inactive” each time.
On to `COc1ccc(OC)c(CC(C)N)c1` (stereo unspecified), for which the Potency entry in the experiment with CAOV3, in the experiment with CASKI, in the experiment on Es-2, in the experiment with HeLa, in the experiment on Hek293T and in the experiment with JEG-3 was “inactive” throughout. For the same compound, the Potency result in the experiment on OV90, in the experiment with PA-1 and with Tov-21-G was “inactive” each time.
Take `C=CC[C@]1(O)CC[C@H]2[C@@H]3CCC4=CC(=O)CCC4=C3C=C[C@@]21C`: the Potency entry in the experiment with CAOV3, in the experiment with CASKI, with Es-2, with HeLa, in the experiment with Hek293T and in the experiment with JEG-3 was “inactive” in each case. In addition, the Potency entry with PA-1 and with Tov-21-G was “inactive” in each case.
For `CC[n+]1c(-c2ccccc2)c2cc(N)ccc2c2ccc(N)cc21`, the Potency with CAOV3 was 12.6 µM (active); in the experiment with CASKI, 20 µM (active); in the experiment with OV90, 14.1 µM (active); in the experiment with PA-1, 1.26 µM (active); with Tov-21-G it was 15.8 µM (active).
